Among the data in PubChem BioAssay AID731 (The Scripps Research Institute Molecular Screening Center, 2007) are activation values, retold here.

About 520 (0.26%) of roughly 200,000 compounds were called active. This is one part of a sample in which actives are shown more often than they occur. No stated cut-off is given here; in the data, active means activation above about 23%; inactive means the rest.

For this assay, the target named is Peroxisome proliferator-activated receptor gamma (Homo sapiens) (UniProt P37231). Description: enhancers of SRC-3 binding to PPARgamma – biochemical, primary screen (AID 731).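 Further: 0% = DMSO and 100% = reference agonist.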 Conditions: biochemical PPARgamma/SRC-3 coactivator recruitment assay; at 8 µM; stronger effect = higher value.
Sequence of Peroxisome proliferator-activated receptor gamma (Homo sapiens) (P37231 whole entry, looked up): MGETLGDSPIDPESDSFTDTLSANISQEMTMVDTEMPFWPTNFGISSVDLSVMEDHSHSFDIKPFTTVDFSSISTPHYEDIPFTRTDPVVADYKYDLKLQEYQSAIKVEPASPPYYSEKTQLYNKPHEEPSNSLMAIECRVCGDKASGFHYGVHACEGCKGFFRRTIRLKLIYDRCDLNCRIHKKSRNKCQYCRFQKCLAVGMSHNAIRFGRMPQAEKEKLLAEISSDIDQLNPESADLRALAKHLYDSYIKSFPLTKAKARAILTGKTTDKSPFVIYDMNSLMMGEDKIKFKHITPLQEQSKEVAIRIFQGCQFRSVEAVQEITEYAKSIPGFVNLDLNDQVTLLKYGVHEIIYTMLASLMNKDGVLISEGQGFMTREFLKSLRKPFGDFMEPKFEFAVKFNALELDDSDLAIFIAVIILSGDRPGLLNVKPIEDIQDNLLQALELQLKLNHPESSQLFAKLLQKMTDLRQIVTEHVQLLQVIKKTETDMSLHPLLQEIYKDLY
With `Cc1ccc(C(=O)N/C(=C\c2ccco2)C(=O)N2CCSCC2)cc1C`, the activation is -0.93% (inactive).

For the molecule `CN(C)N(C)C(=O)C(O)(c1ccccc1)c1ccccc1`, the activation is 3.14% (inactive). Take `CC(=O)N1CC(C)c2scc(C)[n+]2-c2ccccc21` (centres undefined): the activation is 0.84% (inactive).

`Cc1c(Cc2ccccc2)c(=O)oc2cc(OCC(N)=O)ccc12`: the activation is 1.07% (inactive). To `CN(C)c1ccc(C(CC(=O)O)C(=O)O)cc1` (centres undefined) belongs 5.46% (inactive); to `CC(=O)Cc1nsc(NC(=O)c2ccc(Cl)cc2Cl)n1`, -0.15% (inactive). Consider `NS(=O)(=O)c1ccc(CCNC(=O)c2ccc([N+](=O)[O-])cc2[N+](=O)[O-])cc1`, for which the activation was 6.7% (inactive). To `COc1ccc(S(=O)(=O)N2CCOCC2)c(C)c1C` belongs 13.6% (inactive). On to `COC(C(=O)Nc1ccc(C(C)=O)cc1)c1ccccc1` (centres undefined), for which the activation is -2.12% (inactive).

With `CC(C)(C)c1ccc(/C=C/C(=O)Nc2ncccn2)cc1`, the activation is -0.41% (inactive). The value for `CC(C)/C=N/NC(=O)c1cc(Br)ccc1O` was 4.98% (inactive); that for `CCc1ccc(NC(=O)C(=O)N/N=C(\C)CC(=O)NCCOC)cc1` was 0.12% (inactive). As to `CCc1ccc(C(=O)OCC(=O)Nc2cccc(S(=O)(=O)NC3=NCCCCC3)c2)cc1`, the activation is -1.75% (inactive).

As to `COCCN(C(=O)CCC(=O)Nc1nccs1)C(C(=O)NC(C)(C)C)c1ccc(Cl)cc1` (centres undefined), the activation was 8.27% (inactive). The value for `O=C(O)Cc1sc(-c2ccc(C(=O)O)cc2)nc1-c1ccccc1` was 8.03% (inactive); that for `CC(C(=O)O)n1cnc2sc3c(c2c1=O)CCCC3` (centres undefined) was 4.24% (inactive); that for `COc1cc(C(=S)N2CCOCC2)cc(OC)c1OC(=O)c1cc([N+](=O)[O-])c(C)c([N+](=O)[O-])c1` was 27.4% (active).

With `CCNCCC(=O)N1c2ccccc2Sc2ccc(NC(=O)OCC)cc21`, the activation is -12.4% (inactive).

Take `N#C/C(=C(\O)C(F)(F)F)c1nnc2n1CCCCC2`: the activation was -0.75% (inactive).

In the case of `O=C(N/C(=C\c1ccc(F)cc1)C(=O)N1CCCCCC1)c1ccccc1`, the activation is 2.6% (inactive). The value for `Cc1ccccc1C1=N/C(=C/c2cccnc2)C(=O)O1` was 5.51% (inactive); that for `COc1ccc(OCC(=O)Nc2ccc(N3CCC(C)CC3)cc2)cc1` was 1.65% (inactive); that for `O=C(O)CCS(=O)(=O)c1ccc(-c2ccccc2)cc1` was -2.87% (inactive). With `COc1ccc(N2CCN(CCCNC(=O)C3CCN(S(=O)(=O)N4CCOCC4)CC3)CC2)cc1`, the activation was -2.17% (inactive).

On to `O=C(Nc1ccc2c(c1)CCC2)c1ccc(Br)s1`, for which the activation is 0.47% (inactive). The value for `CCOc1ccc(NC(=O)CCC(=O)n2nc(C)cc2C)cc1` was 19.2% (inactive). On to `COc1cccc(NC(=O)Cn2c3ccccc3c3nc4n(c(=O)c32)CCS4)c1`, for which the activation is 3.77% (inactive).

Consider `CC(C)[C@H](NC(=O)c1ccc(F)cc1)C(=O)OCC(=O)NC(=O)c1cccn1C`, for which the activation was 1.86% (inactive).

Regarding `CN(C)c1ccc(N/C=C/C(=O)C(F)(F)F)cc1`, the activation is 23.6% (active). In the case of `O=C(CSCc1ccc(Cl)cc1)N1CCCCC1`, the activation was 7.11% (inactive). The value for `O=C(C1CCN(C2CCN(Cc3ccc4cc(F)ccc4n3)CC2)CC1)N1CCCC1` was 3.24% (inactive).

Consider `O=C(CN1C(=O)NC2(CCCC2)C1=O)Nc1ccc(F)c(F)c1F`, for which the activation was 0.63% (inactive). In the case of `Cn1c(-c2sccc2OCc2cccc(C(F)(F)F)c2)n[nH]c1=S`, the activation is 4.56% (inactive).

Regarding `COc1ccc(/C(O)=C2/C(=O)C(=O)N(c3nc(C)c(C)s3)C2c2ccco2)cc1` (centres undefined), the activation is 32.8% (active). Take `Cc1cc(C)nc(NC(=O)c2cccc([N+](=O)[O-])c2)c1`: the activation was 2.34% (inactive). To `NNC(=O)C1CC(O)CN1S(=O)(=O)c1ccc(Cl)cc1` (centres undefined) belongs 8.66% (inactive); to `Cc1cnc(C(=O)N2CCCC(C(=O)c3ccc(C(F)(F)F)cc3)C2)cn1` (centres undefined), -0.94% (inactive). The value for `Cc1cc[n+](-c2[nH]c(=O)sc2/C=N/NC(=O)c2ccccc2[O-])cc1C` was 1.17% (inactive); that for `Cn1c(=O)cc(SCC(=O)N2CCCC2)c2cc(Cl)ccc21` was 39.3% (active); that for `O=C(NCc1ccco1)C(=O)c1cn(CC(=O)N2CCCCCC2)c2ccccc12` was 4.6% (inactive).

Turning to `CN(Cc1cccc2ncccc12)C(=O)CC1C(=O)NCCN1Cc1ccc(F)cc1` (centres undefined), the activation was -0.7% (inactive). The value for `O=C(CCc1nnc(CCCCc2ccccc2)o1)NC(c1cccnc1)C(F)(F)F` (centres undefined) was 0.98% (inactive); that for `CNc1ccc(NC(C)=O)cc1[N+](=O)[O-]` was -3.86% (inactive); that for `COc1cc(C)c(S(=O)(=O)N2CCOCC2)c(C)c1C` was -6.91% (inactive). The value for `CCOC(=O)N1CCC(NC(=O)COc2cc(=O)n(C)c3ccccc23)CC1` was -2.51% (inactive); that for `Cn1cc(-c2ccccc2)cc(C#N)c1=O` was 1.51% (inactive); that for `CCN(CC(=O)NCc1cccs1)C(=O)c1ccccc1F` was 1.34% (inactive).

Consider `O=C(Oc1ccccc1)Oc1ccc2c(c1)oc(=O)c1ccccc12`, for which the activation was 57.2% (active). Regarding `N#Cc1ccccc1Sc1ccccc1C(=O)OCC(=O)NC1CCCCC1`, the activation is -1.17% (inactive). Turning to `CCCC(c1nnnn1C(C)(C)C)N1CCN(Cc2ccccc2)CC1` (centres undefined), the activation is 0.32% (inactive).

For `Cc1cccc(N2C(=O)CC(SC(N)=Nc3ccccc3)C2=O)c1` (centres undefined), the activation was -7.93% (inactive).

In the case of `O=C(Cn1c(N2CCN(C/C=C/c3ccccc3)CC2)nc2ccccc21)c1ccccc1`, the activation is 6.67% (inactive). For the molecule `COC(=O)CCc1sc(Nc2ccc(Br)cc2)nc1-c1ccc(OC)cc1`, the activation is 4.66% (inactive). With `Cc1ccn(CC(=O)N2N=C(C(F)F)CC2(O)C(F)F)n1` (centres undefined), the activation was 3.61% (inactive). `COc1ccc(/C=C/C(=O)NC(=S)NN2CCCCC2c2cccnc2)cc1` (centres undefined): the activation was -0.5% (inactive). As for `COCCn1c(Cc2cccn2C)nnc1SCC(=O)Nc1nccs1`, the activation was 4.15% (inactive). On to `N#Cc1c(-c2ccc(F)cc2)cc(C2CC2)nc1SCC(=O)c1cccs1`, for which the activation was -1.78% (inactive). The value for `O=C(NCc1ccccc1)C1=C[C@@H](C2CCCCC2)C[C@@H](OCc2ccc(CO)cc2)O1` was -1.47% (inactive); that for `CCOc1cc(/C=N/NC(=O)c2ccc(CSc3nncn3C)cc2)ccc1OCC(=O)N1CCOCC1` was -1.91% (inactive). The value for `C=CCC(CC=C)(C(N)=O)c1ccccc1` was -2.8% (inactive); that for `CCN(CC)c1ccc2oc(=O)c(C)nc2c1` was 30.3% (active). Take `COC(C(=O)NCc1ccccc1C)c1ccccc1` (centres undefined): the activation is -1.48% (inactive). For `CCn1c(=O)cc(SCC(=O)NCCC2=CCCCC2)c2ccccc21`, the activation is 10.5% (inactive). The value for `CCN(CC)S(=O)(=O)c1ccc(Cl)c(C(=O)NC(C)C(c2cccs2)N2CCCC2)c1` (centres undefined) was 5.06% (inactive); that for `CCOc1ccc(NC(=O)CSc2ncnc3c2sc2ccccc23)cc1` was 23.1% (active); that for `COc1ccc(N2C(=O)CC(SC(C)C)C2=O)cc1` (centres undefined) was -1.07% (inactive). On to `COc1cc(C(=S)N2CCOCC2)cc(OC)c1OC(=O)c1cc([N+](=O)[O-])cc([N+](=O)[O-])c1`, for which the activation is 1.22% (inactive). To `O=C(CSc1nc2c(cnn2-c2ccc(F)cc2)c(=O)[nH]1)N1CCCCCC1` belongs -0.08% (inactive). The value for `CCCCC1N2CC3([N+](=O)[O-])CN1CC([N+](=O)[O-])(C2)C3(C)C` (centres undefined) was 3.26% (inactive); that for `CN1CCN(C(=O)/C(=C\c2cccs2)NC(=O)c2cccs2)CC1` was -1.89% (inactive). To `Cc1nc(N2CCOCC2)c2c(C)c(C(=O)Nc3ccc(C(F)(F)F)cc3)sc2n1` belongs 6.42% (inactive).

Regarding `COc1cc(OC)c(-n2cc(-c3ccc(Cl)cc3)[nH]c2=O)cc1Cl`, the activation was 2.05% (inactive).

Take `CCc1nnc(NC(=O)Cc2cccs2)s1`: the activation was 0.13% (inactive). The value for `COc1ccc(N(C)S(=O)(=O)c2cccc3nsnc23)cc1` was -0.54% (inactive); that for `CCN(CC)c1ccc2c(Nc3ccccc3)c(C=O)c(=O)oc2c1` was -1.59% (inactive); that for `COc1ccccc1C1/C(=C(/O)c2ccc(C)cc2)C(=O)C(=O)N1Cc1ccco1` (centres undefined) was -1.85% (inactive). The value for `c1ccc(Cc2cc[n+](Cc3ccccc3)cc2)cc1` was 1.56% (inactive); that for `O=C(CNC(=O)C(c1ccccc1)c1ccccc1)N/N=C\c1ccc2c(c1)OCO2` was -7.73% (inactive). To `C/C(=C\c1ccccc1)C1NC(=O)c2c(sc3c2CCCC3)N1` (centres undefined) belongs 6.88% (inactive). With `COc1cc(NS(=O)(=O)c2ccc(NC(=O)CN3C(=O)c4ccccc4C3=O)cc2)ncn1`, the activation was 4.24% (inactive).

For the molecule `CC(=O)c1ccc(S(=O)(=O)N2CCN(c3nc4c(C)c(C)ccc4cc3C#N)CC2)cc1`, the activation was 56.6% (active). To `COc1ccc(OC)c(CNC(=O)c2cc(=O)[nH]c3ccc(S(=O)(=O)N4CCCC4)cc23)c1` belongs 1.02% (inactive).

Consider `O=C(CN1CCN(c2ncccn2)CC1)Nc1ccccc1C(F)(F)F`, for which the activation is -0.44% (inactive).

`Cn1c(=O)cc(SCC(=O)N2CCN(C(=O)c3ccco3)CC2)c2ccccc21`: the activation was 82.2% (active).

As for `CCc1nnc(NC(=O)[C@@H](NC(=O)c2cccc(C)c2)C(C)C)s1`, the activation is -2.92% (inactive). Regarding `COC(=O)c1cc(C(=O)OC)cc(N2C(=O)CC(N3CCN(c4ccccc4)CC3)C2=O)c1` (centres undefined), the activation is -12.5% (inactive). On to `COc1ccc(-c2nnco2)cc1OC`, for which the activation is -2.7% (inactive).

Turning to `COc1ccccc1CCNC(=O)CSc1nnc2ccc(-c3cccnc3)nn12`, the activation is 2.38% (inactive). To `CCO/N=C(/C)c1c(O)cc(-c2ccccc2)n(-c2ccccc2)c1=O` belongs 0.18% (inactive). The value for `O=C(NC(=S)Nc1cccc(-c2ccc(CO)o2)c1)c1cccs1` was 9.26% (inactive); that for `CCOc1ccc(Br)cc1S(=O)(=O)Nc1cccc(S(=O)(=O)N(CC)CC)c1` was -0.46% (inactive); that for `CCOC(=O)C1CCN(C(=O)c2ccccc2N(C)S(=O)(=O)c2ccccc2)CC1` was 0.82% (inactive). Regarding `COc1cc(/C=C/C2=CC(C)(C)NC(=S)N2)cc(OC)c1OC`, the activation is -3.19% (inactive). The value for `Cc1cc(C)c2nc(N3CCCC3)c(C#N)cc2c1` was -3.43% (inactive).
